We go through three compounds from PubChem BioAssay (EPA / NIEHS).

The structures appear in SMILES notation. The source made the active and inactive calls. How the source made its calls: active means hit-call score of the fitted dose curve at least 0.9, where 1 is the maximum; inactive means score below 0.9.

Holding throughout (conditions): mRNA level, 48 h; actives raise or lower the signal
Read-out in experiment [1]: ABC Transporter (ABCB11), ABCB11 (gene 8647)
The experiment can be described thus: LTEA_HepaRG_ABCB11: Life Technologies and Expression Analysis (LTEA) Assay for ABC Transporter (ABCB11) using HepaRG (AID 2283463). The gist of the method: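 ABCB11 transcript levels are read by Fluidigm TaqMan qRT-PCR after 48 h chemical treatment of human HepaRG cells. Concentrations span 100 uM downward in half-log steps with 0.5% DMSO; gain or loss is fitted against DMSO controls.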

Read-out in experiment [2]: ABC Transporter (ABCC2), ABCC2 (gene 1244)
The experiment can be described thus: LTEA_HepaRG_ABCC2: Life Technologies and Expression Analysis (LTEA) Assay for ABC Transporter (ABCC2) using HepaRG (AID 2283464). The gist of the method:
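qRT-PCR (TaqMan, Fluidigm array) read-out of ABCC2 mRNA, normalized to three housekeeping genes. Differentiated HepaRG cells were treated 48 h in serum-free induction medium with 8-point half-log series from 100 uM in 0.5% DMSO; curves fitted bidirectionally relative to DMSO.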

Read-out in experiment [3]: Broad substrate specificity ATP-binding cassette transporter ABCG2 (Homo sapiens) (UniProt Q9UNQ0)
The experiment can be described thus: LTEA_HepaRG_ABCG2: Life Technologies and Expression Analysis (LTEA) Assay for ABC Transporter (ABCG2) using HepaRG (AID 2283465). An outline of the steps: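 Read-out is ABCG2 mRNA induction or loss quantified by qRT-PCR after 48 h chemical treatment of human HepaRG cells, normalized to three housekeeping genes. Concentrations reached 100 uM top in half-log steps; fitting was bidirectional against 0.5% DMSO.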

Read-out in experiment [4]: ATP-citrate lyase (ACLY), ACLY (gene 47)
As to the kind of experiment: LTEA_HepaRG_ACLY: Life Technologies and Expression Analysis (LTEA) Assay for ATP-citrate lyase (ACLY) using HepaRG (AID 2283466). The gist of the method: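 HepaRG, 48 h exposure, 8-pt half-log dilutions (top 100 uM), 0.5% DMSO. Readout: ACLY mRNA, TaqMan qRT-PCR, housekeeping-normalized (ACTB/GAPDH/POLR2A). Bidirectional curve fit vs DMSO.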

Read-out in experiment [5]: Peroxisomal acyl-coenzyme A oxidase 1 (ACOX1) gene, ACOX1 (gene 51)
The experiment can be described thus: LTEA_HepaRG_ACOX1: Life Technologies and Expression Analysis (LTEA) Assay for Peroxisomal acyl-coenzyme A oxidase 1 (ACOX1) gene using HepaRG (AID 2283467). An outline of the steps: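 Measured by qRT-PCR against three housekeeping genes: ACOX1 transcript change in human HepaRG cells after 48 h dosing. Concentrations ran up to 100 uM in half-log steps. Curves were fitted bidirectionally relative to 0.5% DMSO.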

Read-out in experiment [6]: Alkaline Phosphatase, Placental (ALPP) gene, ALPP (gene 250)
The experiment can be described thus: LTEA_HepaRG_ALPP: Life Technologies and Expression Analysis (LTEA) Assay for Alkaline Phosphatase, Placental (ALPP) gene using HepaRG (AID 2283468).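 On AC50: differentiated human HepaRG liver cells in serum-free induction medium.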 The gist of the method: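 qRT-PCR readout of ALPP mRNA (Fluidigm TaqMan), normalized to ACTB/GAPDH/POLR2A, after 48 h chemical exposure of HepaRG cells; 8-point half-log series, top 100 uM, 0.5% DMSO vehicle. Bidirectional curve fit versus DMSO baseline.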

Read-out in experiment [7]: Bcl-2 (BAD) gene, BAD (gene 572)
The experiment can be described thus: LTEA_HepaRG_BAD: Life Technologies and Expression Analysis (LTEA) Assay for Bcl-2 (BAD) gene using HepaRG (AID 2283469). The gist of the method: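 BAD transcript change, measured by qRT-PCR against three housekeeping genes and fitted in both directions relative to 0.5% DMSO, after 48 h chemical treatment of human HepaRG liver cells at concentrations up to 100 uM.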

Read-out in experiment [8]: Bcl-2 (BAX) gene, BAX (gene 581)
As to the kind of experiment: LTEA_HepaRG_BAX: Life Technologies and Expression Analysis (LTEA) Assay for Bcl-2 (BAX) gene using HepaRG (AID 2283470). An outline of the steps:
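Concentration-response endpoint fitted in both directions relative to 0.5% DMSO vehicle. Human HepaRG cultures receive test chemicals for 48 h at up to 100 uM; BAX mRNA is quantified by qRT-PCR against housekeeping genes.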

Read-out in experiment [9]: adenosine kinase (ADK) gene, ADK (gene 132)
The experiment can be described thus: LTEA_HepaRG_ADK: Life Technologies and Expression Analysis (LTEA) Assay for adenosine kinase (ADK) gene using HepaRG (AID 2283471). The gist of the method: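 HepaRG (human liver), 48 h chemical exposure, 8-pt half-log series, top 100 uM, 0.5% DMSO vehicle. Readout: ADK mRNA by qRT-PCR vs housekeeping genes; bidirectional curve fit relative to DMSO baseline.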

Read-out in experiment [10]: Alpha-fetoprotein (AFP) gene, AFP (gene 174)
As to the kind of experiment: LTEA_HepaRG_AFP: Life Technologies and Expression Analysis (LTEA) Assay for Alpha-fetoprotein (AFP) gene using HepaRG (AID 2283472). The gist of the method: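 After a 48 h plating period, cells are moved to serum-free induction medium and dosed in duplicate (100 uM maximum, half-log dilutions, 0.5% DMSO) for another 48 h. Total RNA goes to TaqMan qRT-PCR; AFP signal is housekeeping-normalized.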

Read-out in experiment [11]: BCL2L11 (gene 10018)
As to the kind of experiment: LTEA_HepaRG_BCL2L11: Life Technologies and Expression Analysis (LTEA) Assay for Bcl-2 (BCL2L11) gene using HepaRG (AID 2283473). The gist of the method:
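HepaRG, 48 h exposure, 8-pt half-log series from 100 uM in 0.5% DMSO, duplicates; qRT-PCR (Fluidigm TaqMan) for BCL2L11, housekeeping-normalized; bidirectional curve fit relative to DMSO baseline.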

Read-out in experiment [12]: Apolipoprotein A-V (APOA5) gene, APOA5 (gene 116519)
As to the kind of experiment: LTEA_HepaRG_APOA5: Life Technologies and Expression Analysis (LTEA) Assay for Apolipoprotein A-V (APOA5) gene using HepaRG (AID 2283474). The gist of the method: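 HepaRG, 48 h chemical exposure in serum-free induction medium, 8-pt half-log series (top 100 uM), 0.5% DMSO vehicle, duplicates. Readout: APOA5 mRNA by qRT-PCR, housekeeping-normalized; bidirectional fit vs DMSO baseline.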

Read-out in experiment [13]: Apoptosis regulator Bcl-2 (Homo sapiens) (UniProt P10415)
The experiment can be described thus: LTEA_HepaRG_BCL2: Life Technologies and Expression Analysis (LTEA) Assay for Bcl-2 gene using HepaRG (AID 2283475). An outline of the steps:
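Expression change of BCL2 mRNA in HepaRG after 48 h dosing, quantified by TaqMan qRT-PCR against three endogenous controls. Concentration-response used eight points up to 100 uM, vehicle 0.5% DMSO.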

Read-out in experiment [14]: Bcl-2 (BID) gene, BID (gene 637)
As to the kind of experiment: LTEA_HepaRG_BID: Life Technologies and Expression Analysis (LTEA) Assay for Bcl-2 (BID) gene using HepaRG (AID 2283476). An outline of the steps:
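Gain or loss of BID expression is fitted relative to 0.5% DMSO vehicle. Human HepaRG liver cells received a 48 h chemical exposure over an eight-point concentration range.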

Read-out in experiment [15]: Caspase-3 (Homo sapiens) (UniProt P42574)
The experiment can be described thus: LTEA_HepaRG_CASP3: Life Technologies and Expression Analysis (LTEA) Assay for cysteine-aspartic acid protease (CASP3) using HepaRG (AID 2283477). The gist of the method:
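HepaRG, 48 h exposure, 8 conc. (top 100 uM, half-log steps, duplicate), 0.5% DMSO vehicle; qRT-PCR of CASP3 transcript, housekeeping-normalised (ACTB/GAPDH/POLR2A); bidirectional curve fit vs DMSO baseline.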

Read-out in experiment [16]: Cytochrome P450 (CYP24A1), CYP24A1 (gene 1591)
The experiment can be described thus: LTEA_HepaRG_CYP24A1: Life Technologies and Expression Analysis (LTEA) Assay for Cytochrome P450 (CYP24A1) using HepaRG (AID 2283478). An outline of the steps:
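qRT-PCR read-out: CYP24A1 transcript levels normalized to three housekeeping genes, bidirectional curve fits against 0.5% DMSO baseline. Human HepaRG cells treated 48 h with chemicals at eight concentrations from 100 uM in half-log steps.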

Read-out in experiment [17]: Cytochrome P450 (CYP1A2), CYP1A2 (gene 1544)
As to the kind of experiment: LTEA_HepaRG_CYP1A2: Life Technologies and Expression Analysis (LTEA) Assay for Cytochrome P450 (CYP1A2) using HepaRG (AID 2283479). The gist of the method: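 HepaRG, 48 h exposure, top 100 uM, half-log 8-pt, 0.5% DMSO vehicle, duplicates. Readout: TaqMan qRT-PCR of CYP1A2 mRNA, housekeeping-normalized (ACTB/GAPDH/POLR2A). Gain/loss fit relative to DMSO baseline.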

Read-out in experiment [18]: Cytochrome P450 (CYP2B6), CYP2B6 (gene 1555)
As to the kind of experiment: LTEA_HepaRG_CYP2B6: Life Technologies and Expression Analysis (LTEA) Assay for Cytochrome P450 (CYP2B6) using HepaRG (AID 2283481). An outline of the steps: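 Read-out is CYP2B6 mRNA by TaqMan qRT-PCR, normalized to three housekeeping genes and fitted bidirectionally against 0.5% DMSO baseline. Human HepaRG cells received test chemicals for 48 h, top concentration 100 uM, half-log dilutions.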

Read-out in experiment [19]: Cytochrome P450 2C19 (Homo sapiens) (UniProt P33261)
As to the kind of experiment: LTEA_HepaRG_CYP2C19: Life Technologies and Expression Analysis (LTEA) Assay for CYP2C19 using HepaRG (AID 2283482). The gist of the method: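 HepaRG, 48 h chemical exposure, 8-pt half-log series from 100 uM in 0.5% DMSO, duplicates. Readout: CYP2C19 mRNA by TaqMan qRT-PCR, housekeeping-normalized. Bidirectional fit vs DMSO baseline; phenobarbital 1mM as induction control.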

Read-out in experiment [20]: cysteine-aspartic acid protease (CASP8), CASP8 (gene 841)
The experiment can be described thus: LTEA_HepaRG_CASP8: Life Technologies and Expression Analysis (LTEA) Assay for cysteine-aspartic acid protease (CASP8) using HepaRG (AID 2283480). An outline of the steps:
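HepaRG, 48 h exposure, duplicate wells; 8 conc, half-log from 100 uM, 0.5% DMSO. Serum-free induction medium. CASP8 mRNA by TaqMan qRT-PCR, norm. ACTB/GAPDH/POLR2A; gain/loss fitted vs DMSO.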

Sequence of Apoptosis regulator Bcl-2 (Homo sapiens) (P10415 whole entry, looked up): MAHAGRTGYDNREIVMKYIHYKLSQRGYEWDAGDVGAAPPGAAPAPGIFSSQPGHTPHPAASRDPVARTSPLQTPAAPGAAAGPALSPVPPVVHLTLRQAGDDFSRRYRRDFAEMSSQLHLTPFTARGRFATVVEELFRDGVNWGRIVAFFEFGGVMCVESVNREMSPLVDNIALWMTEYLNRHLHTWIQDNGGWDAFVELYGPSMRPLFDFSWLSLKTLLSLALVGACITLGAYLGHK
Sequence of Broad substrate specificity ATP-binding cassette transporter ABCG2 (Homo sapiens) (Q9UNQ0 whole entry, looked up): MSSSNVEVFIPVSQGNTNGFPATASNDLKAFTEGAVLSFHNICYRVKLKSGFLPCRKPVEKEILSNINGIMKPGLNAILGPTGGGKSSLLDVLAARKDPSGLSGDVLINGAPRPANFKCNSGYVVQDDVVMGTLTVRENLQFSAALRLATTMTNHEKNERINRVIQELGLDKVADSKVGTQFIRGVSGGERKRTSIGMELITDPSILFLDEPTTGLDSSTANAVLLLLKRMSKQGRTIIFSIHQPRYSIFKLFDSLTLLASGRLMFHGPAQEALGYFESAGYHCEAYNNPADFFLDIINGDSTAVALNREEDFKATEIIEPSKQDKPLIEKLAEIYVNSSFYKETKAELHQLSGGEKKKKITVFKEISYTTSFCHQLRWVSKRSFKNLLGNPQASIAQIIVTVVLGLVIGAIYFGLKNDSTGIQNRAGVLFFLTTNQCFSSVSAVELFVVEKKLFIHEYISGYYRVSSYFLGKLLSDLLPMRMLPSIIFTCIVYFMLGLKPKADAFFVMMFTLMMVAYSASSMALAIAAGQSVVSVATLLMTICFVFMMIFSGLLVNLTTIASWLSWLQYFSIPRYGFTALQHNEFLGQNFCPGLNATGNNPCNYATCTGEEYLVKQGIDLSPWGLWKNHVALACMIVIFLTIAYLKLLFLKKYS
Sequence of Caspase-3 (Homo sapiens) (P42574 whole entry, looked up): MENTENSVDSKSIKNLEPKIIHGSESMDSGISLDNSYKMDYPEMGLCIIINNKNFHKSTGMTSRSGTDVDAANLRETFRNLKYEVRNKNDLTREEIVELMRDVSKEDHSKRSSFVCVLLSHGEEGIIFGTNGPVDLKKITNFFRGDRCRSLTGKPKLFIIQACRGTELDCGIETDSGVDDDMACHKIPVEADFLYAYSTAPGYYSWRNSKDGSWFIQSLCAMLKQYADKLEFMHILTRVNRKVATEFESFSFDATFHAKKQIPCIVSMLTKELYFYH
Sequence of Cytochrome P450 2C19 (Homo sapiens) (P33261 whole entry, looked up): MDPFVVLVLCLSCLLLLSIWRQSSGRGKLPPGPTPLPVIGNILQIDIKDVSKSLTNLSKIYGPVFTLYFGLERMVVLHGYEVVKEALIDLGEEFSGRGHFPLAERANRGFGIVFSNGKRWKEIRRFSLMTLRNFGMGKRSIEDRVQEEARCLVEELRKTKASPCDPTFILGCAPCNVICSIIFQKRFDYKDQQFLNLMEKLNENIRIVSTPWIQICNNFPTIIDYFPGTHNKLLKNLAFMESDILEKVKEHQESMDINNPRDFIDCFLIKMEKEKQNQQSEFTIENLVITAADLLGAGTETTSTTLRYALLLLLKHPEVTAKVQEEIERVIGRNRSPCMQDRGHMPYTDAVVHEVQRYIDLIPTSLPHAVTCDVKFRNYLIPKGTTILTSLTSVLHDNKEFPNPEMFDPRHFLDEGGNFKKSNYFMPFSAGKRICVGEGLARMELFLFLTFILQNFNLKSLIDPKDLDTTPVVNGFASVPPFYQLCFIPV

The term AC50 denotes the concentration giving half of the maximal activity seen. With `CNS(=O)(=O)c1cc(C(=O)N2CCC(CCN3C4CCC3CC(n3c(C)nc5ccccc53)C4)(c3cccc(F)c3)CC2)c(Cl)cc1F` (centres undefined), the AC50 is 24.5 µM (active) in experiment [1]; 17.1 µM (active) in experiment [3]; 30.9 µM (active) in experiment [4]; 13.3 µM (active) in experiment [5]; 14.5 µM (active) in [6]; 24.6 µM (active) in [10]. Besides, the AC50 in experiment [12] is 30.5 µM (active); in [13], 27.4 µM (active); in experiment [17] it was 27.2 µM (active); in experiment [18], 21.7 µM (active); in [19], 50 µM (active). The outcome in experiment [2], in [7], in experiment [8], in experiment [9], in experiment [11] and in experiment [14] was inactive. Besides, the compound was called inactive in [15] and in experiment [16].
For the compound `CCNc1ccccc1`, the compound was classed as inactive in experiment [1], in experiment [2], in [3], in experiment [4], in experiment [5] and in experiment [6]. Further, the outcome in experiment [7], in experiment [8], in experiment [9], in experiment [10], in experiment [11] and in [12] was inactive. The compound was classed as inactive in [13], in experiment [14], in experiment [15], in experiment [16], in experiment [20] and in experiment [19]. Also, the results for the AC50 in experiment [17] and in experiment [18] were 16.5 µM (active) and 28.3 µM (active), respectively.
Turning to `Cc1ccc(C)c(O)c1`, the call in experiment [1], in [2], in experiment [3], in [4], in experiment [5] and in experiment [6] was inactive. The result in experiment [7], in experiment [8], in [9], in [10], in [11] and in experiment [12] was inactive. The call in experiment [13], in experiment [14], in experiment [15], in experiment [16], in [20] and in [19] was inactive. The AC50 in [17] and in experiment [18] was 51.2 µM (active) in each case.
